Test results as given in the supplement of paper PMC10849652.
Targets with a hit are over-represented here; the source holds about 7,900 in all. About 0.6% of all pairs of compound and target were hits.

What follows are targets tested with NC1(c2ccc(-c3nc4ccn5c(=O)[nH]nc5c4cc3-c3ccccc3)cc2)CCC1 (assay: log2 fold change, soluble protein after heating vs DMSO (PISA); higher = thermal stabilisation; K562 cells, 10 uM, 30 min; active = over 0.2 and 3.5 SD of the protein, either way, in both replicates (recomputed)).
Summary of the method: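 For each measurement, 10 μM compound was applied for 30 min to K562 cells at 2×10^6 cells/mL. Aliquots were heated for 3 min across 48°C-58°C, pooled, and extracted in PBS with 0.5% NP-40 at 4°C; the supernatant after 21,000xg for 90 min was soluble protein. This was quantified by TMTpro 16plex LC-MS/MS with channel sums equalised, and thermal stability was reported relative to control samples from duplicates, on a log2 fold-change scale.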

Chain of UniProt Q5XKP0 (Q5XKP0 whole entry, looked up): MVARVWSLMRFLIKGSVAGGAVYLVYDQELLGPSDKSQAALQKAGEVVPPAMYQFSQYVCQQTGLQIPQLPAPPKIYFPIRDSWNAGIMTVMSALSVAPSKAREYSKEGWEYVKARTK
Chain of UniProt Q12905 (Q12905 whole entry, looked up): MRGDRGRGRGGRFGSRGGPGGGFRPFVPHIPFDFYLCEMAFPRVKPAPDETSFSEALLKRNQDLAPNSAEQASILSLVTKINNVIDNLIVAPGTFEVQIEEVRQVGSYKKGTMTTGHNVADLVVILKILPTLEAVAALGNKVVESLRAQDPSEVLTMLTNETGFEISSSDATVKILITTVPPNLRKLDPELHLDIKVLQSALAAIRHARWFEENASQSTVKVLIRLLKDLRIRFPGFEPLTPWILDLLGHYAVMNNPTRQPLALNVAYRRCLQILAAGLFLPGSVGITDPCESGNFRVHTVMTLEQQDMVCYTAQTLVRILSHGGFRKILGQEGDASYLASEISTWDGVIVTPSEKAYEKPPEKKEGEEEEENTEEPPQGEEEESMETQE
Chain of UniProt Q9BU23 (Q9BU23 whole entry, looked up): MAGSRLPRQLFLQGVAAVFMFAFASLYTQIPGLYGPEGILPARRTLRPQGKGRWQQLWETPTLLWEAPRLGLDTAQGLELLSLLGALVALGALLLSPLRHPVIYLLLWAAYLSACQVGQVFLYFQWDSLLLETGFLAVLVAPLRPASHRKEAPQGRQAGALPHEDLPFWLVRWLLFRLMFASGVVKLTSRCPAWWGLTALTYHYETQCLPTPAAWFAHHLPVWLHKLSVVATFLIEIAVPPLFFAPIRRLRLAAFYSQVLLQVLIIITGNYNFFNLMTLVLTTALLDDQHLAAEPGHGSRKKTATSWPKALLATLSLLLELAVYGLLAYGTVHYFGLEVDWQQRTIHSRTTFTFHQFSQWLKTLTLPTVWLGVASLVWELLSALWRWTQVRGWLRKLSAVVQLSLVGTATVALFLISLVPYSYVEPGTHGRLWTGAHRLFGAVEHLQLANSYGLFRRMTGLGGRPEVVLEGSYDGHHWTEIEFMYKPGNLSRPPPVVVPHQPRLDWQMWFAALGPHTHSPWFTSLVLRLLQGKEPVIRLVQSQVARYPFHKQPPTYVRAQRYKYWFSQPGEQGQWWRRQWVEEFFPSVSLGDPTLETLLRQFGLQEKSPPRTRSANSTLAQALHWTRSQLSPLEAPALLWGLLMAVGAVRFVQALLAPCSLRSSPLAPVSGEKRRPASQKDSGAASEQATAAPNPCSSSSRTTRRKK
Chain of UniProt O94822 (O94822 whole entry, looked up): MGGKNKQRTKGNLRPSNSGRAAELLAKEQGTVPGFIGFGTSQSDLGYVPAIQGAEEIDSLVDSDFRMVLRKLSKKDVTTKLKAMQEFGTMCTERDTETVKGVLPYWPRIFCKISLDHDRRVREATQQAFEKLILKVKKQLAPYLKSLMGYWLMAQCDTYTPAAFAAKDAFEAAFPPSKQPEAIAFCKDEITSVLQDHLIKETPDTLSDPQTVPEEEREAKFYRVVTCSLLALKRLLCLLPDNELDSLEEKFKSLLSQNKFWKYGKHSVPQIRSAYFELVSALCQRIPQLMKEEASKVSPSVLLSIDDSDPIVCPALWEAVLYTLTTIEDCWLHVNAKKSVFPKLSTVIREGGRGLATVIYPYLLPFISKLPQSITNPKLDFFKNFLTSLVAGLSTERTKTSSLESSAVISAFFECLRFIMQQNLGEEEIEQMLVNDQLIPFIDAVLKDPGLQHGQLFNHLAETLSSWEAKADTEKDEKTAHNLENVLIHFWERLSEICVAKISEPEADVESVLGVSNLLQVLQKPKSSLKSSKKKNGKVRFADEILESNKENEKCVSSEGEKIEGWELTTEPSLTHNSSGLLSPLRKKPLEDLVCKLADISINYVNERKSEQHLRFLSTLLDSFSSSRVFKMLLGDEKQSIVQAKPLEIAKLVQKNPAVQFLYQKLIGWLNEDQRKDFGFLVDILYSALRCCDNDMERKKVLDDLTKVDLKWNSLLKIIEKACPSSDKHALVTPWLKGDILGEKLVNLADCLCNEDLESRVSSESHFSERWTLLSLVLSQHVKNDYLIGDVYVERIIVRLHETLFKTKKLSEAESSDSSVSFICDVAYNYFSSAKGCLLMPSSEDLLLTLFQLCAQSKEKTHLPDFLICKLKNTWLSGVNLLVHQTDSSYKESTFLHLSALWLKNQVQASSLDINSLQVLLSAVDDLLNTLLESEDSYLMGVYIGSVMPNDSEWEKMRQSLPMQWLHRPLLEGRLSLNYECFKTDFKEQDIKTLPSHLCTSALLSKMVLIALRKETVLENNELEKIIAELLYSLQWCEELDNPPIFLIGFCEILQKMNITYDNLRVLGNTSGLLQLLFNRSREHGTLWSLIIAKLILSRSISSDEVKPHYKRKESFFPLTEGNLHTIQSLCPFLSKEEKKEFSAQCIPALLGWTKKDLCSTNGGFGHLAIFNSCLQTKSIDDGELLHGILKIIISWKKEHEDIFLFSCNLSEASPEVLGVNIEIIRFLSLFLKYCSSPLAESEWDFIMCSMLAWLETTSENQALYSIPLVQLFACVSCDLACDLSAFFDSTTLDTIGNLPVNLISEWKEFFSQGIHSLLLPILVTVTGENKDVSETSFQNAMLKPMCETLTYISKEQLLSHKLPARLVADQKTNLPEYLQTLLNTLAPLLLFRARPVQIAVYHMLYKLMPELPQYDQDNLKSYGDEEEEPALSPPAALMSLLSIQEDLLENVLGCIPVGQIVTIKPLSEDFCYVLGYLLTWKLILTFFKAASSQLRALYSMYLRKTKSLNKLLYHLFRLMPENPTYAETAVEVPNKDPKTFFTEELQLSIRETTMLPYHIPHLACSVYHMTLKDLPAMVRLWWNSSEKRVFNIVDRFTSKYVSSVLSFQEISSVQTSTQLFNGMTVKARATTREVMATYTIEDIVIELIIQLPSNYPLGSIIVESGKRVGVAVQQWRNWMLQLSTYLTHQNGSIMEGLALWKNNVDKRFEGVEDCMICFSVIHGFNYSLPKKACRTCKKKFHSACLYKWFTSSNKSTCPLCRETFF
Chain of UniProt P20700 (P20700 whole entry, looked up): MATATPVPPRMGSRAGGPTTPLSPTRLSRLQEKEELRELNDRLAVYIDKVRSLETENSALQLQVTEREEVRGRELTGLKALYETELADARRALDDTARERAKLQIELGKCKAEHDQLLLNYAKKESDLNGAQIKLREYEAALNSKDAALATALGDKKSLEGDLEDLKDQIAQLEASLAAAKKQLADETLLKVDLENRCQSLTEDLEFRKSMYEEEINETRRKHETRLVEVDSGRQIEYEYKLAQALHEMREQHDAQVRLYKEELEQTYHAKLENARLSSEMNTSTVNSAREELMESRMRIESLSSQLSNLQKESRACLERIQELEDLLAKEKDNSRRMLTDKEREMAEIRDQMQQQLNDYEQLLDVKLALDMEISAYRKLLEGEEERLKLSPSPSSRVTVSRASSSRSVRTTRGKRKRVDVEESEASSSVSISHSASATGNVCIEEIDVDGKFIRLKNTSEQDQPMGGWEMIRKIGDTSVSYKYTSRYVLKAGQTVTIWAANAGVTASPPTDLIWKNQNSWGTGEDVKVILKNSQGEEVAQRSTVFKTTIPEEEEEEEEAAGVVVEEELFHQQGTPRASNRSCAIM
Chain of UniProt Q68DH5 (Q68DH5 whole entry, looked up): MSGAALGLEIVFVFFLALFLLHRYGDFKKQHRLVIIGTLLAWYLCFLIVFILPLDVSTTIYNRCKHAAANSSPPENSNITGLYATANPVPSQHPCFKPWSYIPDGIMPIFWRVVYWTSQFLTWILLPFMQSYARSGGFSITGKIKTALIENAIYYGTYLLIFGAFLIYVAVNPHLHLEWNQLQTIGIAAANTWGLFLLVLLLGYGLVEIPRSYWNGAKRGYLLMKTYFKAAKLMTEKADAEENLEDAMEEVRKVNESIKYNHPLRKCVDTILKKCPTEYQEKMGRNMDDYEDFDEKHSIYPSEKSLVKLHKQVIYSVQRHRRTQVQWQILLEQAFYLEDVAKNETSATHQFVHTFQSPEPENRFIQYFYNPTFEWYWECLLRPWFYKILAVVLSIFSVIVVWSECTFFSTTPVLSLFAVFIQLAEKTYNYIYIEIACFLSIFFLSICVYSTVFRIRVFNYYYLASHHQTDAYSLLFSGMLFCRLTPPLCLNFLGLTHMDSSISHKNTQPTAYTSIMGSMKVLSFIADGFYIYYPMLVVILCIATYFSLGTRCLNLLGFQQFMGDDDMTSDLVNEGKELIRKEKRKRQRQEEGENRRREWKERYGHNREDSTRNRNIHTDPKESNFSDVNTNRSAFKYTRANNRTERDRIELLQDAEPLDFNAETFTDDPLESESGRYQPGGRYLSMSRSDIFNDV
Chain of UniProt Q96A72 (Q96A72 whole entry, looked up): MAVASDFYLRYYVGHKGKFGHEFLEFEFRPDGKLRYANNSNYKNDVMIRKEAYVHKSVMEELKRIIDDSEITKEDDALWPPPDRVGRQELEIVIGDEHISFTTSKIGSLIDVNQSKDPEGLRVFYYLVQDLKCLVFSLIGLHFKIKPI

log2 fold change, inactive:
KRAS isoform 2 (UniProt P01116) 0.091
LEMD3 (UniProt Q9Y2U8) -0.142
LIMD1 (UniProt Q9UGP4) 0.004
LMF2 (UniProt Q9BU23) -0.057
IPO13 (UniProt O94829) -0.206
LNPEP (UniProt Q9UIQ6) -0.037
MAGOHB (UniProt Q96A72) -0.039
MAP3K7 (UniProt O43318) -0.141
KPNB1 (UniProt Q14974) -0.073
MAPK12 (UniProt P53778) -0.09
MEPCE (UniProt Q7L2J0) -0.127
ILF2 (UniProt Q12905) 0.121
MAPKAPK3 (UniProt Q16644) -0.125
MCL1 (UniProt Q07820) -0.093
MDN1 (UniProt Q9NU22) -0.138
MAP3K4 isoform 2 (UniProt Q9Y6R4) -0.104
MAP2K2 (UniProt P36507) -0.023
KCTD2 (UniProt Q14681) 0.032
MARK3 (UniProt P27448) -0.006
LUC7L2 (UniProt Q9Y383) 0.09
LMNB1 (UniProt P20700) 0.078
MICOS13 (UniProt Q5XKP0) -0.119
IMMT isoform 2 (UniProt Q16891) -0.044
KEAP1 (UniProt Q14145) -0.076
MAGI1 (UniProt Q96QZ7) 0.003
MGST3 (UniProt O14880) 0.076
MICU1 isoform 3 (UniProt Q9BPX6) -0.012
MAP4 (UniProt E7EVA0) 0.144
LNPK (UniProt Q9C0E8) 0.009
KIF1B isoform 4 (UniProt O60333) -0.16
LIAS (UniProt O43766) -0.035
MAPK8 isoform 3 (UniProt P45983) -0.062
MFGE8 (UniProt Q08431) 0.049
KHDC4 (UniProt Q7Z7F0) -0.078
LUC7L3 (UniProt O95232) 0.058
LTN1 isoform 3 (UniProt O94822) -0.125
LPCAT3 (UniProt Q6P1A2) -0.185
LMBRD2 (UniProt Q68DH5) 0.099
KPNA6 (UniProt O60684) -0.06
